IMPase cell inh: cell-permeable inhibitors of inositol monophosphatase (IMPase); inhibition (IP1 accumulation), % at 46.1 µM; 120,000 tested, under 10 active; CHO-M1 cells, IP1 accumulation, HTRF TR-FRET ratio; active = well fitted curve in the direction sought with a large enough effect in the signal ratio, not every such curve was filed as active; inconclusive = small, poorly fitted or top-dose-only effect, or a change in a side signal; inactive = no such curve, though single readings can be large or run the other way; the % refers to the signal ratio;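 note: cells stimulated with carbachol in lithium chloride buffer; higher means more IMPase inhibition seen as more IP1 and lower FRET ratio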
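Cellular IMPase inhibition is scored as a rise in cytosolic IP1, detected by competitive TR-FRET between d2-labelled IP1 and a europium anti-IP1 antibody. M1-expressing CHO cells were stimulated with carbachol for 30 min at 37C, with lithium (50 mM LiCl) present in the buffer.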
HPGD block: inhibitors of human 15-hydroxyprostaglandin dehydrogenase (HPGD); purified HPGD, NADH fluorescence kinetic, PGE2 substrate; Potency, µM, usual class: inhibitors; actives 4.3% (n = 150,000); AID 894
Target sequence (P15428 whole entry, looked up): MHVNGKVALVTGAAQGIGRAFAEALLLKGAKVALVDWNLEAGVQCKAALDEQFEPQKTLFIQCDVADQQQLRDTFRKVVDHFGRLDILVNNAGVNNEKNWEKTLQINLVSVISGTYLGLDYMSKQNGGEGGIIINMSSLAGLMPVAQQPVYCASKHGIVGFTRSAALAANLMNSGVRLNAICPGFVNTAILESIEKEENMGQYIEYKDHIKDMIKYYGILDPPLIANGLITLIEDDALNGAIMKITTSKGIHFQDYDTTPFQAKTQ
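NADH formation kinetics: reaction with 30 uM PGE2 and 1 mM NAD+ (final), 20 nM enzyme, Tris-HCl pH 8 with Tween 20, after 15 min compound preincubation at room temperature. Fluorescence change, last versus first of five reads.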
PNC assembly inh: blocks assembly of the perinucleolar compartment | PC3M PTB-GFP, PNC prevalence imaging, 16 h; stronger effect = lower value | activity change (PNC), negative = inhibition, % at 10 µM | actives 3.1% (n = 140,000);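 active = readout at or below -70, meaning at least 70% loss of cells showing the perinucleolar compartment, a nuclear body marking cancer cells; inconclusive = readout between -30 and a set limit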
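Read-out is percentage of cells bearing a perinucleolar compartment, from automated 20x imaging of fixed, Hoechst-stained PC3M PTB-GFP cells. Cells were seeded 4 h, then exposed 16 h to compound (23 nl of library stock) in duplicate plates.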
IMPase Li cell: membrane-permeable IMPase blocker, potentiated with lithium; AID 1457; CHO-M1 cells, IP1 TR-FRET (IP-One), carbachol + lithium; Potency, µM (titrated, usually from 59.4 µM), actives largely listed as inhibitors; actives 0.35% (n = 210,000); active = well fitted inhibition curve with a large enough effect; inconclusive = small, poorly fitted or top-dose-only effect; inactive = no such curve, though single readings can be large or run the other way;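 note: IP1 builds up when IMPase is blocked and the TR-FRET signal falls; nearly all actives have a fitted effect of over 50% in size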
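CHO-M1, 2000 cells/well, 16–30 h culture; cpd + low Li+, 30 min 37C; lysis with d2-IP1/Eu-anti-IP1 Ab, 10 min RT; TR-FRET 665/620 ratio and 620 channel; AC50 via Hill.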
ALDH1A1 inh: inhibitors of human aldehyde dehydrogenase 1A1; P00352; Purified ALDH1A1, NADH fluorescence, propionaldehyde substrate; Potency, µM (series often up to 75.3 µM), hits mostly inhibitors; actives 7.3% (n = 220,000); AID 1030
Target sequence (P00352 whole entry, looked up): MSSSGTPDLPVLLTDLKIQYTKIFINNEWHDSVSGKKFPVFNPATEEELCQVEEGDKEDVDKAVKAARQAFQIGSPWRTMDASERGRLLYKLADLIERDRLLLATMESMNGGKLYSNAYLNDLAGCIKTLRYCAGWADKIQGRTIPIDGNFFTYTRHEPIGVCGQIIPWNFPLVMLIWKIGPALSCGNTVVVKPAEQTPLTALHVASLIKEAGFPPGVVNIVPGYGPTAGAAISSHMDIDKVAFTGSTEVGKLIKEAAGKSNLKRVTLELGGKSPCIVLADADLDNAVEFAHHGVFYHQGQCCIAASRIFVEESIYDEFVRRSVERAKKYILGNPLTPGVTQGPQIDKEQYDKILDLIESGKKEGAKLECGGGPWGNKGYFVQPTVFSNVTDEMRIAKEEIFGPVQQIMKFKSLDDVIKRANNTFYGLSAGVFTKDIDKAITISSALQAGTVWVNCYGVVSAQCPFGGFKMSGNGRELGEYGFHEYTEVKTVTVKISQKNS
Large screens that a line does not name were inactive. Most compounds without a hit are left out; they make up all but 11% or so of the library. Unless noted, calls come from the whole dose curve; as a rule, active = well fitted inhibition curve with a large enough effect (not every such curve was filed as active); inconclusive = small, poorly fitted or top-dose-only effect, or another doubt; inactive = no such curve, though single readings can be large or run the other way.

CC(=O)N1CCN(C(=O)COc2ccc(Br)cc2)CC1	PNC assembly inh -81.3, ALDH1A1 inh inconclusive
COC(=O)C1=C(C(=O)OC)[C@@H]2N(C)c3ccccc3[C@@]23C[C@@H](C(=O)OC)N(S(=O)(=O)c2ccc(C(F)(F)F)cc2)C3=N1	none (no result: IMPase cell inh, PNC assembly inh)
CCCNC(=O)c1ccc2c(c1)ncn2-c1cc(C)cc(C)c1	none (no result: IMPase cell inh, HPGD block, PNC assembly inh)
O=Cc1ccc(Sc2nnc(-c3ccccc3)o2)c([N+](=O)[O-])c1	HPGD block 14.1µM, ALDH1A1 inh 7.94µM
C[C@H]1CC(C)(C)C[C@@](OCCN2CCCCC2)(c2ccccc2)C1	none (no result: IMPase cell inh, PNC assembly inh)
COc1ccc(N2C(=O)CC(N3CCC(c4nc5ccccc5[nH]4)CC3)C2=O)cc1 (configuration not stated)	ALDH1A1 inh inconclusive
O=C(O)c1cc(O)c2c(c1)C(=O)c1cccc(O)c1C2=O	HPGD block inconclusive, ALDH1A1 inh inconclusive
CCn1c(C)c(C(C)=O)c(N2CCN(c3ccccn3)CC2)nc1=S	none
Cc1ccc(-c2noc(-c3cc4ccccc4oc3=O)n2)cc1	HPGD block inconclusive, PNC assembly inh inconclusive, ALDH1A1 inh inconclusive
CN(C)S(=O)(=O)c1cccc(-c2nn(-c3ccccc3)cc2/C=C(\C#N)c2nc3ccccc3[nH]2)c1	none
CCN1C(=O)c2cccc3c(NC(=O)c4ccc(S(=O)(=O)N5CCOCC5)cc4)ccc1c23	PNC assembly inh inconclusive, ALDH1A1 inh 2µM
O=C(NCC1CCCO1)c1cc2c(=O)[nH]c3ccccc3c2s1 (configuration not stated)	ALDH1A1 inh inconclusive (no result: IMPase cell inh, HPGD block, PNC assembly inh)
CC1(C)CC(=O)C(N=Nc2ccc(Cl)cc2)=C(O)C1	ALDH1A1 inh inconclusive
CC(CC(=O)NC1CCCC1)c1ccccc1 (configuration not stated)	HPGD block 2.5µM, PNC assembly inh inconclusive
CO[C@H]1COC(=O)[C@@H](C)COC(=O)[C@@H](COCc2ccccc2)NC(=O)C/C=C\[C@H]1C	none (no result: IMPase cell inh, HPGD block, PNC assembly inh, IMPase Li cell)
O=C1CCCC(O)=C1C(C#Cc1ccccc1)C1=C(O)CCCC1=O	HPGD block 3.98µM, PNC assembly inh inconclusive, ALDH1A1 inh 6.31µM
CC(=O)OCC1OC(c2ccc3c(c2)OCO3)C=CC1OC(C)=O (configuration not stated)	none (no result: IMPase cell inh, HPGD block, PNC assembly inh, IMPase Li cell)
CC1CC(CC(=O)NNc2nc(-c3ccccc3)cs2)C(=O)O1 (configuration not stated)	none (no result: IMPase cell inh, HPGD block, PNC assembly inh)
Cc1cc(/C=N/NC(=O)C(=O)NCc2ccccn2)c(C)n1-c1ccccc1	ALDH1A1 inh 11µM (no result: IMPase cell inh)
Cc1ccccc1NC(=O)Cc1nc(-c2ccc3ccccc3c2)cs1	PNC assembly inh inconclusive
COCCNC(=O)COC(=O)c1nsc(Cl)c1Cl	PNC assembly inh -108.8, ALDH1A1 inh inconclusive
CC(=O)Nc1cccc(NC(=O)CSc2nnnn2Cc2ccccc2)c1	ALDH1A1 inh 13µM
CCCCN1CCc2c([nH]c3c(C)cccc23)C1=O	PNC assembly inh -87, ALDH1A1 inh inconclusive
CCOc1ccc(NC(=S)NN(C)C(=S)Nc2ccc(OCC)cc2)cc1	ALDH1A1 inh 28µM (no result: IMPase cell inh)
O=C(COC(=O)c1n[nH]c2ccccc12)NC(=O)NC1CCCCC1	PNC assembly inh -127
OC(CNCCc1ccccc1)c1ccccc1 (configuration not stated)	none
CCCC[C@@H]1C[C@H]1C(NC(=O)c1ccco1)c1ccccc1 (some centres not stated)	ALDH1A1 inh 25µM (no result: IMPase cell inh, PNC assembly inh)
COc1ccc(C(CC(=O)Nc2cc(OC)cc(OC)c2)n2cccc2)cc1 (configuration not stated)	none (no result: IMPase cell inh)
CC(C)(C)NC(=O)C(c1cccs1)N(C(=O)c1csnn1)c1ccccc1F (configuration not stated)	none (no result: IMPase cell inh, HPGD block, PNC assembly inh)
S=C(c1ccc(-c2ccc(Cl)cc2)o1)N1CCCCC1	ALDH1A1 inh inconclusive
CCOC(=O)c1ccc(NC(=O)CN(Cc2ccc(C)cc2)S(=O)(=O)c2ccc(C)cc2)cc1	none (no result: HPGD block, PNC assembly inh, IMPase Li cell, ALDH1A1 inh)
CCOC(=O)c1c(-c2cccs2)csc1NC(=O)CC(C)C	HPGD block inconclusive, ALDH1A1 inh inconclusive
O=C(CSC1CC(=O)N(CCc2ccccc2)C1=O)Nc1ccc(Br)cc1 (configuration not stated)	none
CCN(CC)C(=O)c1ccc2c(c1)nnn2C	HPGD block 15.8µM, PNC assembly inh inconclusive (no result: IMPase cell inh)
Cc1c(N=Nc2c(-c3ccc([N+](=O)[O-])cc3)[nH]n(C(N)=S)c2=O)cccc1[N+](=O)[O-]	ALDH1A1 inh 22µM (no result: IMPase cell inh, HPGD block, PNC assembly inh)
Cc1cc(C)c(S(=O)(=O)N(CC(=O)NCc2cccnc2)C2CCCCC2)c(C)c1	PNC assembly inh -88
Cc1ccc(C)c(OCCn2cc(C(=O)c3ccco3)c3ccccc32)c1	none (no result: HPGD block, PNC assembly inh, IMPase Li cell, ALDH1A1 inh)
Cc1nc2ccc(C(C(F)(F)F)(C(F)(F)F)C(F)(F)F)cc2[nH]1	none
O=C(c1cccnc1)c1cccnc1	PNC assembly inh -124 (no result: IMPase cell inh)
NC(=O)c1sc2nc3c(c(-c4ccco4)c2c1N)CCC3	PNC assembly inh inconclusive
C=CCn1c(=O)/c(=C/c2ccc(C)o2)s/c1=C(/C#N)C(=O)c1ccccc1	ALDH1A1 inh 0.71µM
CN(C)S(=O)(=O)c1cccc(-c2nn(-c3ccccc3)cc2/C=C2\SC(=S)NC2=O)c1	HPGD block 16µM
Cc1noc(C)c1-c1nccc(N2CCN(C)CC2)n1	ALDH1A1 inh inconclusive (no result: IMPase cell inh, HPGD block, PNC assembly inh)
Cc1ccc(C)c(N2CCN(C(=O)CSc3ccsc3[N+](=O)[O-])CC2)c1	HPGD block inconclusive, ALDH1A1 inh 11.2µM
CC(=O)NC1C(=O)Nc2c1cccc2C(F)(F)F (configuration not stated)	PNC assembly inh inconclusive, ALDH1A1 inh 0.28µM
O=C(CCc1ccccc1)NNC(=S)NC(=O)c1ccccc1	ALDH1A1 inh 17.8µM
Cc1ccc(-c2nc3ncccc3o2)cc1NC(=O)c1ccc(-c2cccc(Cl)c2C)o1	none (no result: HPGD block, PNC assembly inh, IMPase Li cell, ALDH1A1 inh)
CCOC(=O)N1CCN(C(=O)C2CCC(CNS(=O)(=O)c3ccccc3)CC2)CC1 (configuration not stated)	ALDH1A1 inh inconclusive
COc1ccc(NS(=O)(=O)c2c(C)nc3scc(C)n3c2=O)cc1	none (no result: HPGD block, PNC assembly inh, IMPase Li cell, ALDH1A1 inh)
CC(C)c1nc(SCC(=O)N2CCN(c3ccccc3)CC2)c2c(=O)n(C)c(=O)n(C)c2n1	PNC assembly inh inconclusive
Cc1ccc(C(=O)CSc2nnc(CNc3ccc(C)cc3C)n2Cc2ccco2)cc1	ALDH1A1 inh 22µM
Cc1cc(=O)oc(C)c1C(=O)NCCNC(=O)c1c(C)cc(=O)oc1C	none
COc1cccc(-c2cc3nc(-c4ccccc4)cc(N4CCC5(CC4)OCCO5)n3n2)c1	HPGD block inconclusive, IMPase Li cell 11µM, ALDH1A1 inh inconclusive
CC(C)(C)CC(=O)Nc1cccc(-c2cn3cccnc3n2)c1	ALDH1A1 inh inconclusive (no result: IMPase cell inh, HPGD block, PNC assembly inh)
CC1(C)CC(=O)C(CC2=C(O)CC(C)(C)CC2=O)C(=O)C1	ALDH1A1 inh 11µM
CC1=C(C(=O)Nc2cccnc2)C(c2ccccc2)n2nc(-c3ccc(O)cc3)nc2N1 (configuration not stated)	none (no result: HPGD block, PNC assembly inh, IMPase Li cell, ALDH1A1 inh)
Cc1ccc(C2CC(=O)Oc3ccc(O)cc32)cc1 (configuration not stated)	HPGD block inconclusive, ALDH1A1 inh 31.6µM (no result: IMPase cell inh, PNC assembly inh)
Cn1nc(-c2ccc(N3CCOCC3)c(NS(=O)(=O)c3ccc(Cl)cc3)c2)c2ccccc2c1=O	none

Screening data from PubChem.
